# Data from PubChem BioAssay AID651965 (National Center for Advancing Translational Sciences (NCATS), 2013).
# About 6,400 (1.9%) of roughly 340,000 compounds were called active. Entries that show only a call come without a potency. Roughly 4% stayed inconclusive and do not appear here. The sample holds actives, similar compounds and a random draw of the others, so the mix is not that of the screen. Calls come from the whole dose curve; as a rule, active = well fitted falling curve with a large enough effect; inconclusive = small, poorly fitted or top-dose-only effect; inactive = no such curve, though single readings can be large or run the other way.
# Target: ATP-dependent Clp protease proteolytic subunit (Bacillus subtilis (strain 168)) (UniProt P80244)
# Test: qHTS Assay for Activators of ClpP; note: the source files actives as falling curves though it sought activators and does not explain the sign; nearly all actives have a fitted effect of over 65% in size
# Settings: purified B. subtilis ClpP, FRET peptide cleavage, 20 min; series mostly up to 57.5 µM
# How it was run: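 ClpP 10 microg/mL final, pH 8 Tris/KCl buffer with BSA, glycerol, Tween-20; compound pinned in; FRET-FV substrate; RT 20 min; Ex320/Em430; ΔFRET vs ADEP 5.8 microM, DMSO, no enzyme.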
# Potency is the fitted concentration of half-maximal effect.
# Sequence of ATP-dependent Clp protease proteolytic subunit (Bacillus subtilis (strain 168)) (P80244 whole entry, looked up): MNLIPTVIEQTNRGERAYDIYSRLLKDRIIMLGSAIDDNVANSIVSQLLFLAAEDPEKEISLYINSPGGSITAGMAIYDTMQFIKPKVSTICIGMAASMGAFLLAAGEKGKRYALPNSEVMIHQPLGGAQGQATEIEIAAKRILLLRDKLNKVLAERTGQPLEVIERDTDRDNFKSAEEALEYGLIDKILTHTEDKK
row,Compound,Potency
1,O=C(NCCCO)c1nn(-c2ccc(Cl)cc2)nc1CO,14.1 µM (active)
2,CCOc1ccc(NC(=O)N(CC(C)C)CC(C)C)cc1,inactive
3,O=C(NCCN1CCOCC1)c1cc(Sc2cccc(Cl)c2)nc2ccccc12,inactive
4,Cc1ccc(S(=O)(=O)NN=C2CC(C)(C)CC(=O)C2(C)C)cc1,inactive
5,CCCCOc1ccc(C(=O)NO)cc1,inactive
6,Cc1ccc(-c2ccc(CCC(=O)O)n2-c2ccc(C(N)=O)cc2)cc1,inactive
7,COc1cccc(CNC(=O)CSc2c3c(nc4cc(Cl)ccc24)CCCC3)c1,inactive
8,NC(=O)c1ccc(Nc2ccc3nonc3c2[N+](=O)[O-])cc1,inactive
9,O=C(O)c1ccc(/C=N/NC(=O)c2ccc(Br)cc2)cc1,inactive
10,CCN1C(=O)N[C@@H](c2ccccc2)C(C(=O)OC)=C1C,inactive
11,COc1ccccc1CC(=O)Nc1ccc([N+](=O)[O-])cc1OC,7.08 µM (active)
12,COc1cccc(OC)c1C(=O)Nc1ccc2c(c1)n(C)c(=O)n2C,inactive
13,CCCNC(=O)c1ccc(N2CCC3(CC2)CC(c2cccc(Br)c2)=NO3)c(NC(=O)c2ccco2)c1,inactive
14,Cc1nc(SCC(=O)NC2CCCCC2C)c(C#N)c(C)c1C (stereo not given),inactive
15,CCc1nc2c(OCCOc3ccccc3)cccn2c1N(C=O)Cc1ccc(OC)cc1,inactive
16,O=C(Nc1ccc(Cl)cc1)c1cnn2c1NC(=C1CC1)C=C2C(F)F,inactive
17,CCN(CC(=O)Nc1ccccc1OC)C(=O)CC1CC2CCC1C2 (stereo not given),35.5 µM (active)
18,COc1ccc(C(NC(=O)C2CCN(CCCc3ccccc3)CC2)c2cccs2)cc1 (stereo not given),inactive
19,COc1cccc2c(=O)n(CC(=O)N3CCCCCC3)ccc12,inactive
20,CC(C)C1CC2=C(C(=O)OC(C)(C)O2)C(c2ccc(F)cc2)O1 (stereo not given),inactive
21,CC(C)(O)C1=C[N+](=O)CC=C1,inactive
22,O=C(OCC(=O)N1CCN(C(=O)c2ccco2)CC1)c1ccc(Cl)c(Cl)c1,inactive

row,Compound,Potency
1,Cc1nn(-c2ccccc2)nc1C(=O)OCC(=O)N1CCCCC1C (stereo not given),10 µM (active)
2,O=C(Nc1ccc2c(c1)OCCO2)C1CCCC1,inactive
3,COc1cccc(C(O)c2nc(-c3ccc(C)c(C)c3)cs2)c1 (stereo not given),inactive
4,COC(=O)Cn1c2ccc(C)cc2c2nc(C)sc21,inactive
5,COc1ccccc1Nc1cc(C(=O)NCCCN(C)C2CCCCC2)c2ccccc2n1,inactive
6,Cn1c(NC(=O)c2ccccc2)nc2ccccc21,inactive
7,Cc1c(C(=O)OCC(=O)N(CCC#N)c2ccccc2)oc2c1ccc1ccccc12,25.1 µM (active)
8,O=C1Nc2ccccc2NC(c2ccc3c(c2)OCO3)=C1N(Cc1ccc(F)cc1)C(=O)c1ccco1,inactive
9,Cc1cc2nc(-c3ccc(F)cc3)c(Cc3ccsc3)n2c(C)c1Br,inactive
10,Cc1cc(NC(=O)CN2CCCC(C)C2)n(-c2nc3ccccc3s2)n1 (stereo not given),17.8 µM (active)
11,CCc1cc(=O)oc2cc(C)cc(OCC(=O)N3CCC[C@@H]3C(=O)O)c12,inactive
12,CN(O)C(=S)c1ccccc1,11.2 µM (active)
13,CC=CCn1c(SCCCc2ccccc2)nc2c1c(=O)[nH]c(=O)n2C,inactive
14,O=C(NCc1cccnc1)c1cn(-c2ccccc2)nc1-c1cccs1,inactive
15,CS(=O)(=O)c1ccc(-c2nnc(NC(=O)c3ccc4c(c3)OCCO4)o2)cc1,inactive
16,CCCCC[C@H](C)N1C[C@@H](COCc2ccccc2)Oc2cc(N3CCC[C@@H]3CO)ccc2S1(=O)=O,inactive
17,CCOC(=O)c1cc(C(C)C)sc1NC(=O)COC(=O)c1nccnc1N,20 µM (active)
18,CN1OC[C@@H]2CN(C(=O)c3cccnc3)[C@H](c3ccc(N4CCCCC4)cc3)C[C@@H]21,inactive
19,Cc1nccn1-c1ccc(NC(=O)[C@H]2O[C@@H](n3ccc(=O)[nH]c3=O)[C@H](O)[C@@H]2O)cc1,inactive
20,CC1(C)Cc2ccccc2-c2c[nH]c(=O)n21,inactive
21,CCC(=O)N(CCc1ccccc1)Cc1cc2cc(C)ccc2[nH]c1=O,inactive
22,NS(=O)(=O)c1ccc(NC2=CC(c3ccc(F)cc3)N(c3ccc(S(N)(=O)=O)cc3)C2=O)cc1 (stereo not given),inactive

row,Compound,Potency
1,Cc1cc(C)c2cc(C#N)c(N3CCNCC3)nc2c1,inactive
2,COC(=O)Cn1c(=NC(=O)CSCC(=O)Nc2cc(C)on2)sc2ccccc21,inactive
3,N#Cc1nc(COc2ccc(Cl)cc2)oc1N1CCCC1,inactive
4,CN(C)C1=C2C=CC=CC2/C(=C2/C=Cc3ccccc32)C=C1 (stereo not given),inactive
5,COCC(C)NC(=O)c1ccc(Cl)c(Cl)c1 (stereo not given),14.1 µM (active)
6,Cc1cccc(NC(=O)COC(=O)c2ccccc2OCc2cccc(Br)c2)c1,inactive
7,CCOC(=O)C1=C(CCc2ccccc2)NC(=O)NC1c1ccc2ccccc2c1 (stereo not given),inactive
8,Cc1ccc(-c2nc3c(C)cc(Br)cn3c2Cc2ccccc2)cc1,inactive
9,O=C(NCc1ccc(F)cc1)c1cc(C2CCCCN2C(=O)c2cccs2)on1 (stereo not given),inactive
10,Cc1cc(=O)[nH]c(SCc2cc(Cl)ccc2OC(F)F)n1,inactive
11,COc1ccc(C(=O)N2CCC(C(=O)Nc3ccc(C)cc3)CC2)cc1,inactive
12,CC(c1ccco1)N(C(=O)c1ccc(S(=O)(=O)N2CCCCC2)cc1)c1ccccn1 (stereo not given),inactive
13,COc1cc2nc(N3CCCN(C)CC3)nc(NC(C)C)c2cc1OC,inactive
14,O=C1OC(c2ccc(Cl)cc2)=N/C1=C\c1cccnc1,3.16 µM (active)
15,CCN(CCCNC(=O)c1cc2c(=O)n(CC)c3ccccc3c2s1)Cc1ccccc1,3.55 µM (active)
16,C=C(C)CSc1nc(N)c2c3c(sc2n1)CCC3,12.6 µM (active)
17,O=C(NCc1ccc(F)cc1)c1cc(C2CCCCN2C(=O)c2ccccn2)on1 (stereo not given),inactive
18,COc1cc(Cn2c3ccc(NC(=O)CC(C)c4ccccc4)cc3c(=O)n2C)ccc1F (stereo not given),inactive
19,CCOC(=O)c1ccc(COC(=O)CCc2nc(-c3ccccc3)c(-c3ccccc3)o2)cc1,28.2 µM (active)
20,CCc1nnc(NC(=O)CCN(c2ccc(C)cc2)S(=O)(=O)c2ccccc2)s1,inactive
21,O=C(CCC1CCCN(C(=O)Cc2ccc(F)cc2)C1)N1CCN(c2ccccn2)CC1 (stereo not given),inactive
